The source of these data is PubChem BioAssay.

Structures are written as SMILES. Values without a mark were called inactive. No rule for the calls is given here.

The target in the assay is Pantothenate synthetase (Mycobacterium tuberculosis (strain ATCC 25618 / H37Rv)) (UniProt P9WIL5). Briefly: Recombinant Mtb pantothenate synthetase (PanC) inhibitors, coupled enzyme, confirmatory (AID 375).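 Also: 0% = full reaction with vehicle and 100% = no enzyme background.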 To be noted: coupled enzyme assay; at 10 µM, hits give high values.
Pantothenate synthetase (Mycobacterium tuberculosis (strain ATCC 25618 / H37Rv)), sequence (P9WIL5 whole entry, looked up): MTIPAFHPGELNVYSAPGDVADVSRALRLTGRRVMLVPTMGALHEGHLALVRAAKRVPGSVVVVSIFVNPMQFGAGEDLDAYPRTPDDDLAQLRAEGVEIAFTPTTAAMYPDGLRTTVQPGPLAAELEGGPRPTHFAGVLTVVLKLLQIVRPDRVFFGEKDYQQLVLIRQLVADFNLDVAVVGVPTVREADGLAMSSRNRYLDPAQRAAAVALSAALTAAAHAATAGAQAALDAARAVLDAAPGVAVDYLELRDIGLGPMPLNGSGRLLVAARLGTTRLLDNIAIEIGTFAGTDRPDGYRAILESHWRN
`Cc1ccc2c(c1)sc1ncc(NC(=O)c3ccccc3)c(=O)n12`: the inhibition was 2%.

In the case of `COc1ccc(/C(O)=C2\C(=O)C(=O)N(c3cc(C)on3)C2c2ccccc2OC)cc1` (stereo not drawn), the inhibition is 0%.

For `CCOC(=O)c1[nH]c2ccc(OC)cc2c1NC(=O)CCN1CCC(C)CC1`, the inhibition was 0%.

In the case of `CCOC(=O)C1CCCN(C(=O)c2ccc(CS(=O)(=O)Cc3ccccc3C)o2)C1` (stereo not drawn), the inhibition was 3%.

Regarding `Brc1ccc(-c2cn3cccnc3n2)cc1`, the inhibition is 0%.

With `CCC1CCCCN1CCNS(=O)(=O)c1ccc2c(c1)oc(=O)n2C` (stereo not drawn), the inhibition was 1%.

For the molecule `O=C(O)C1CCCN1C(=O)c1cccs1` (stereo not drawn), the inhibition was 7%.

`CCC(=O)Nc1ccc(NC(=O)c2ccccn2)cn1`: the inhibition is 0%.

Take `O=C(O)CCC(=O)Nc1nc(-c2ccccc2)cs1`: the inhibition was 0%.

Regarding `Cc1nc2ccccc2c(=O)n1CC(=O)N1CCOCC1`, the inhibition was 2%.

For the molecule `O=C(NCC(c1cccnc1)N1CCN(c2ccc(F)cc2)CC1)c1ccc(F)cc1` (stereo not drawn), the inhibition was 4%.

As to `CN(CCc1ccccn1)c1ncnc2[nH]ncc12`, the inhibition is 0%.

With `CSc1nc2ccc(S(=O)(=O)N3CCOCC3)cc2s1`, the inhibition is 4%.

As to `O=c1c2nnn(Cc3ccc(Cl)cc3)c2ncn1Cc1ccc(F)cc1`, the inhibition is 0%.

`Cc1ccc(S(=O)(=O)n2nc(OC(=O)c3ccco3)cc2N)cc1`: the inhibition was 2%.

For `CCN(CC)S(=O)(=O)c1ccc2c(c1)c(=O)c(C(=O)NCCOC)cn2C`, the inhibition is 1%.

Consider `CCOC(=O)C1(C)NC(c2ccc(OC)c(OC)c2)C2C(=O)N(CC)C(=O)C21` (stereo not drawn), for which the inhibition was 9%.

As for `COC(=O)c1ccc(CNC(=O)COc2ccccc2Br)o1`, the inhibition is 5%.

As for `Cc1ccc(C(=O)NCc2ccc3c(c2)OCO3)cc1S(=O)(=O)N1CCCCC1`, the inhibition is 0%.

Take `COc1cc(CN2CCC(C(=O)NC3CCCC3)CC2)ccc1O`: the inhibition was 0%.

On to `O=C1CNCc2[nH]c3ccccc3c2N1c1ccccc1`, for which the inhibition was 0%.

On to `CC(C)C(NC(=O)c1ccco1)C(=O)NCC(c1ccco1)N1CCCCC1` (stereo not drawn), for which the inhibition was 3%.

Consider `CCn1cc(C2=NOC(C(=O)Nc3cc(C)nn3-c3ccccc3)C2)c(C)n1` (stereo not drawn), for which the inhibition is 0%.

The term inhibition denotes the change of the read-out against control, counted positive when it falls.
